Source: PubChem BioAssay
JMJD2A Tudor inh: inhibitors of human JMJD2A Tudor domain; O75164; 390,000 tested, 4.4% active; AlphaScreen JMJD2A-Tudor / H3K4me3 peptide binding; Potency, µM (top dose mostly 114 µM), inactives show top-dose activity change, negative = inhibition, usual class: inhibitors; note: potency is the fitted concentration of half-maximal effect; % is set by controls: 0 for no effect and ±100 for the full control effect; nearly all actives have a fitted effect of over 50% in size
BAZ2B block: inhibitors of human BAZ2B bromodomain; Q9UIF8; AlphaScreen BAZ2B-H3K14Ac peptide displacement; Potency, µM (titrated, usually from 114 µM), for inactives: top-dose activity change, negative = inhibition, actives largely listed as inhibitors; 360,000 tested, 4.4% active; AID 504333; note: potency is the fitted concentration of half-maximal effect; % is set by controls: 0 for no effect and ±100 for the full control effect; nearly all actives have a fitted effect of over 60% in size
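Protein-peptide AlphaScreen: BAZ2B 50 nM, b-H3K14Ac 50 nM, 1x PBS pH 7.4 + 0.01% Tween-20. Preincubation 30 min RT; cpd 30 min RT (top 110 uM); beads 20 min RT, light-protected.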
G9a block: G9a (human) methyltransferase inhibition. G9a H3K9 monomethylation, AlphaScreen, 2 h. 350,000 tested, 8.8% active. Potency, µM (titrated, usually from 102 µM), for inactives: at the highest dose activity, negative = inhibition, most hits filed as inhibitors; note: potency is the fitted concentration of half-maximal effect; % is set by controls: 0 for no effect and ±100 for the full control effect; nearly all actives have a fitted effect of over 75% in size
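AlphaScreen detection with an anti-monomethyl H3K9 antibody quantified product after a 2 h room-temperature reaction containing 500 nM biotinylated H3K9 peptide, 20 µM SAM and 20 nM enzyme, which had been preincubated 15 min with compound.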
Six1-Eya2 blk: inhibitors of human Six1/Eya2 interaction. AlphaScreen GST-Six1/His-Eya2 binding, biochemical; stronger effect = lower value. activity change, % (no concentration beside the values). 360,000 tested, 0.56% active. AID 651725; in the data active = activity change below about -65%; inconclusive = mostly about -30% to -63%; note: % is set by controls: 0 for no effect and ±100 for the full control effect
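Homogeneous AlphaScreen proximity assay pairing GST-Six1 with His-tagged Eya2 (added as 5X mix: 250 nM and 500 nM) in 50 mM Tris pH 8.0, 300 mM NaCl, 1 mM TCEP. Glutathione donor and nickel acceptor beads; 1 h, 37 °C, dark.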
CtBP-E1A inh: blocks the CtBP interaction with E1A; 340,000 tested, 0.49% active; AID 651724; AlphaScreen GST-E1A/His-CtBP binding, 1536-well; stronger effect = lower value; activity change, % (test concentration not listed); in the data active = activity change below about -65%; inconclusive = mostly about -30% to -63%; note: % is set by controls: 0 for no effect and ±100 for the full control effect
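Homogeneous bead-based format: GST-tagged E1A captured on glutathione donor beads, His-tagged CtBP on nickel acceptor beads; compounds precede bead addition by 2 h at 37 °C.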
HP1b chromo inh: blocks HP1-beta chromodomain binding to methylated histone tails; P83916; Potency, µM (titrated, usually from 114 µM), without a hit: at the top dose activity change, negative = inhibition, actives largely listed as inhibitors; 390,000 tested, 0.56% active; AlphaScreen HP1-beta / biotin-H3K9me3 peptide binding; note: potency is the fitted concentration of half-maximal effect; nearly all actives have a fitted effect of over 70% in size
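AlphaScreen: HP1-beta (50 nM) preformed 30 min with biotin-H3(1-18)K9me3 peptide (50 nM) in PBS pH 7.4, 0.01% Tween-20. Compound added for 30 min at RT, then streptavidin donor/nickel chelate acceptor beads (10 ug/mL) for 30 min.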
Numbers without * were called inactive; ? = inconclusive; . = not tested or not shown; [ ] = dose if it differs, or a comment. This is a sample that favours compounds with a hit; in the whole collection about 10% have one here. Unless noted, calls come from the whole dose curve; as a rule, active = well fitted inhibition curve with a large enough effect; inconclusive = small, poorly fitted or top-dose-only effect; inactive = no such curve, though single readings can be large or run the other way.

SMILES	JMJD2A Tudor inh	BAZ2B block	G9a block	Six1-Eya2 blk	CtBP-E1A inh	HP1b chromo inh
CCOc1cc(C2C(C(=O)OC)=C(C)NC3=C2C(=O)c2ccccc23)c(Br)cc1O (configuration not stated)	35µM*	22µM*	16µM*	.	.	?
Cc1ccc(/C=C2\C(=N)N3N=C(CC(=O)N4CCOCC4)SC3=NC2=O)o1	56µM*	-27%	56µM*	8	0	-16%
COc1ccccc1N(C(=O)c1csnn1)C(C(=O)NC1CCCC1)c1ccccc1 (configuration not stated)	-14%	-7%	-4%	1	-2	5%
C=CCSc1nnc(NC(=O)C2=COCCO2)s1	-12%	-6%	35µM*	2	-1	33%
COc1ccc(C(=O)N2CCCC(CO)(Cc3ccccc3C)C2)o1 (configuration not stated)	-17%	-34%	79µM*	-1	3	-17%
COCCN(C(=O)COC(=O)c1cc2c(s1)CCC2)c1c(N)n(Cc2ccccc2)c(=O)[nH]c1=O	8.9µM*	8.9µM*	10µM*	?	-14	-95%
C/C(=N\NC(=O)c1ccncc1)c1cc2ccccc2o1	-5%	-35%	7%	-2	-7	5%
CC(=O)Nc1ccc(S(=O)(=O)NCCc2csc3nc(-c4cccc(C)c4)nn23)cc1	-10%	-9%	3%[59 µM]	.	.	-2%
OCCN(Cc1ccccc1)Cc1ncccc1O	-9%	.	.	-15	-12	32%
COc1ccc(OC)c2c1C(=O)c1ccccc1C2=O	-12%	-1%	-3%[59 µM]	?	?	12%
Cc1ccc(C(=O)c2cn(Cc3ccccc3)c3cc4c(cc3c2=O)OCCO4)cc1	-33%	-2%	-44%[59 µM]	.	.	46%
Clc1ccccc1N1CCN(c2ncnc3c2c(-c2ccccc2)cn3-c2ccccc2)CC1	-29%	-29%	-21%[59 µM]	.	.	13%
S=c1nc(-c2ccccc2Cl)n(Cc2cccnc2)c2c1CCCC2	-6%	-5%	5%	-11	-15	44%
Cc1nc2cnc(N3CCNCC3)nc2n(CCC#N)c1=O	.	.	-6%[12.7 µM]	.	.	.
C#CCOCCOCCOCCNc1nc(N2CCN(C(=O)[C@H](CCC(=O)O)n3cc(C(N)Cc4ccc(O)cc4)nn3)CC2)nc(N2CCN(C(=O)[C@H](Cc3cc4ccccc4[nH]3)n3cc(C(N)[C@H](C)CC)nn3)CC2)n1 (some centres not stated)	45µM*	50µM*	4%[12.7 µM]	-19	-15	15%
CC(C)(C)S(=O)(=O)c1cnc(-c2cnccn2)nc1N	-3%	27%	19%	5	-6	26%
Cc1cccc(C)c1-n1cccc1/C=C1\SC(=S)N(c2cccc(C(=O)O)c2)C1=O	?	50µM*	?	-12	-8	?
CCOC(=O)/C=C/C(=O)Nc1ccc(-c2nnc3n2CCCCC3)cc1	-5%	9%	1%[2.33 µM]	-12	-66*	14%
COc1ccc(-c2csc(Nc3ccc(S(=O)(=O)Nc4cc(C)on4)cc3)n2)cc1C	?	50µM*	40µM*	-6	.	-15%
Cc1cccc(Nc2nnc(SCC(=O)Nc3cccc(S(=O)(=O)N4CCCCC4)c3)s2)c1	?	-37%	3.5µM*	-21	-8	-8%
O=C(Nc1ccc(N2CCCCC2)cc1)c1ccc(F)cc1F	-16%	-6%	.	-1	-8	7%
CCc1ccc(NC(=O)C2CCC(CNS(=O)(=O)c3cccs3)CC2)cc1 (configuration not stated)	-20%	5%	-6%[59 µM]	.	.	26%
COc1ccc(CC(=O)NC(C)c2nnc(SCC(=O)c3ccc(Br)cc3)n2C)cc1 (configuration not stated)	-11%	-25%	40µM*	-1	3	10%
OCCN1CCOCCN(CCO)CCOCC1	22µM*	-1%	?	16	-1	0%
COC(Cc1ccccc1N1CCCC1=O)OC	-3%	?	56µM*	2	5	34%
SMILES	JMJD2A Tudor inh	BAZ2B block	G9a block	Six1-Eya2 blk	CtBP-E1A inh	HP1b chromo inh
Cc1ccc(S(=O)(=O)Nc2ccc3c4c(cccc24)CC3)c(C)c1	-14%[11.4 µM]	.	.	-6	16	48%
CON(C)C(=O)c1ccccc1N(C)C(=O)OC(C)(C)C	-6%	.	.	1	1	42%
Cc1ccc(Cl)cc1Nc1nn2c(=O)c3ccc(C(=O)NC(C)c4ccccc4)cc3nc2s1 (configuration not stated)	10%	-9%	-6%[59 µM]	.	.	10%
CC(=O)Nc1cccc(/C(C)=N/NC(=S)NC(C)C)c1	-6%	-23%	0%	-9	-1	29%
Cn1c(CCNC(=O)c2ccccc2Cl)n[nH]c1=S	45µM*	4%	-18%[12.7 µM]	0	12	9%
O=C(NCCC(=O)N1CCN(C(=O)c2ccco2)CC1)c1ccccc1Cl	-12%	.	.	8	5	17%
CCOC(=O)c1[nH]c(C)c(CCC(=O)NCc2ccc(OCC)cc2)c1C	-28%	-15%	-16%[59 µM]	.	.	20%[57 µM]
O=C(NCc1ccccc1)C(c1ccncc1)N(C(=O)c1ccccn1)c1ccccc1 (configuration not stated)	25µM*	50µM*	22µM*	-3	-2	47%
Cc1cccc(NC(=O)CSCC(=O)N(C)CCOc2ccc(Cl)cc2)c1	-10%	-3%	56µM*	1	8	23%
O=c1c2cc3c(cc2nc2sc(Nc4ccccc4)nn12)OCO3	7%	-2%	3%[59 µM]	.	.	33%
CC(=O)c1c(C)[nH]c(C(=O)OCC(=O)c2ccc(Br)cc2)c1C	.	.	.	-22	-2	.
O=C(N/N=C/c1ccccn1)c1ccc(Br)o1	-28%	71µM*	19%	-66*	-75*	32%
Cc1sc(Cc2nc(O)cs2)nc1-c1ccccc1	8%[11.4 µM]	-14%	?	-1	.	7%
CCCCn1c(-c2csc3c2CCC(C)C3)n[nH]c1=S (configuration not stated)	-27%	-7%	24%[59 µM]	-9	-6	6%
N=C1/C(=C/c2ccc(-c3cccc(C(=O)O)c3)o2)C(=O)N=C2SC(CC(=O)N3CCOCC3)=NN12	20µM*	25µM*	?	?	-16	?
CCOC(=S)SCc1cn2cccc(C)c2n1	-6%	-20%	32µM*	-1	0	48%
CCOC(=O)Nc1ccc2c(c1)OCO2	-11%[57.1 µM]	-26%	-2%[12.7 µM]	-2	7	35%
COCCCN1C(=O)C(O)=C(C(=O)c2ccco2)C1c1ccc(Br)cc1 (configuration not stated)	-23%	?	?	-1	2	2%
Cc1ccc(/C=C/C(=O)NCc2ccco2)o1	.	?	20µM*	.	.	.
COC(=O)c1c(C)nc(C)c(C(=O)OC)c1-c1ccc(OC)c(OC)c1	-10%	-2%	4%	4	-3	-1%
CCc1cccc(NC(=O)Nc2csc3c2CCCC3)c1	-19%	17%	33%[59 µM]	.	.	71%
N#Cc1nc(Nc2ccc3ccccc3c2)nc(NC2CCCC2)n1	-16%	.	.	.	.	.
